# Reference: the supplement of paper PMC12582362
# Where a name gives a salt, the structure may show the parent alone. The whole screen tested about 1,500 compounds, of which about 30 (2%) showed activity. Only a selection was taken, and actives are over-represented in it overall. Values without a mark were called inactive.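 Rule for the calls: active = robust z-score below -2; a few such results were not called.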
# Tested on: optoTopBP1 Flp-In 293 T-REx (HEK293) cells
# Assay: light-induced TopBP1 condensate (nuclear foci) count, plate-normalised robust z-score vs non-control wells; higher = more TopBP1 condensates (negative = condensation inhibitor), active = hit call of the paper
# Conditions: 10 µM; incubation time 2 h
row,Structure (SMILES),light-induced TopBP1 condensate (z-score)
1,Cn1cc([S+](C)[O-])c(=O)c2ccc(F)cc21 (stereo not drawn) [Flosequinan],0.501
2,Oc1c(Cl)cc(Cl)c2cccnc12 [Chloroxine],-0.15
3,N=C(N)NCCN1CCCCCCC1 [Guanethidine sulfate],-0.799
4,Cc1c(Cl)cccc1Nc1ccccc1C(=O)O [Tolfenamic acid],-0.245
5,CN1CCC(OC(c2ccccc2)c2ccccc2)CC1 [Diphenylpyraline hydrochloride],-0.243
6,COC(=O)Nc1nc2cc([S+]([O-])c3ccccc3)ccc2[nH]1 (stereo not drawn) [Oxfendazol],0.733
7,CCOc1ccccc1C(N)=O [Ethenzamide],-0.0402
8,C[N+](C)(C)C[C@H](O)CC(=O)[O-] [Levocarnitine],0.0352
9,CN[C@@H]1[C@@H](O[C@H]2O[C@H](CO)[C@@H](N)[C@H](O)[C@H]2O)OC2C[C@@H](N)[C@@H](O[C@H]3[C@H](O)[C@@H](O)[C@H](N)C[C@@H]3N)OC2[C@@H]1O (stereo not given in full) [Apramycin],0.974
10,CC(C)=CCOc1ccc(/C=C/C(=O)c2ccc(OCC=C(C)C)cc2OCC(=O)O)cc1 [Sofalcone],0.373
11,CCCCC1=NC2(CCCC2)C(=O)N1Cc1ccc(-c2ccccc2-c2nnn[nH]2)cc1 [Irbesartan],-0.971
12,CN(C)CC/C=C1/c2ccccc2COc2ccc(CC(=O)O)cc21 [Olopatadine hydrochloride],0.52
13,O=C(O)c1cc(/N=N/c2ccc(S(=O)(=O)Nc3ccccn3)cc2)ccc1O [Sulfasalazine],-0.0783
14,CC(C)(C)C(O)/C=C/c1ccc2c(c1)OCO2 (stereo not drawn) [Stiripentol],1.26
15,CCc1ccc(C(=O)C(C)CN2CCCCC2)cc1 (stereo not given) [Eperisone HCl],1.18
16,CCCCC(CC)CNC(=N)NC(=N)NCCCCCCNC(=N)NC(=N)NCC(CC)CCCC (stereo not drawn) [Alexidine dihydrochloride],-0.446
17,CCc1c2c(nc3ccc(OC(=O)N4CCC(N5CCCCC5)CC4)cc13)-c1cc3c(c(=O)n1C2)COC(=O)[C@]3(O)CC [Irinotecan hydrochloride trihydrate],1.07
18,COC(=O)Nc1nc2cc(C(=O)c3cccs3)ccc2[nH]1 [Nocodazole],-1.07
19,CCOC(=O)c1c(N)sc2c1CCN(Cc1ccccc1)C2 [Tinoridine hydrochloride],0.308
20,C[C@H](O)[C@H](O)[C@H]1CNc2[nH]c(N)nc(=O)c2N1 [Sapropterin dihydrochloride],0.574

row,Structure (SMILES),light-induced TopBP1 condensate (z-score)
1,CC(=O)OC[C@H]1O[C@@H](n2ncc(=O)[nH]c2=O)[C@H](OC(C)=O)[C@@H]1OC(C)=O [Azaribine],0.84
2,C[C@@H](CN1CC(=O)NC(=O)C1)N1CC(=O)NC(=O)C1 [Dexrazoxane hydrochloride],-0.035
3,CO[C@@]12[C@H](COC(N)=O)C3=C(C(=O)C(C)=C(N)C3=O)N1C[C@@H]1N[C@@H]12 [Mitomycin C],-0.867
4,N[C@@H](CCC(=O)N[C@@H](CS)C(=O)NCC(=O)O)C(=O)O [Glutathione],1.35
5,Nc1ccn([C@@H]2O[C@H](CO)[C@@H](O)C2(F)F)c(=O)n1 [Gemcitabine],-2.33 (active)
6,Nc1ccn([C@@H]2O[C@H](CO)[C@@H](O)[C@@H]2O)c(=O)n1 [Cytarabine],-1.9
7,CC(NN)c1ccccc1 (stereo not drawn) [Mebanazine],0.298
8,CC[C@H]1OC(=O)[C@H](C)[C@@H](O[C@H]2C[C@@](C)(OC)[C@@H](O)[C@H](C)O2)[C@H](C)[C@@H](O[C@@H]2O[C@H](C)C[C@H](N(C)C)[C@H]2O)[C@](C)(O)C[C@@H](C)C(=O)[C@H](C)[C@@H](O)[C@]1(C)O [Erythromycin],-0.359
9,NC(=O)c1ncn([C@@H]2O[C@H](CO)[C@@H](O)[C@H]2O)c1O [Mizoribine],-0.419
10,CC(C)=C/C(C)=N/Nc1nncc2ccccc12 [Budralazine],-0.574
11,Cc1ccc(C(=O)c2cc(O)c(O)c([N+](=O)[O-])c2)cc1 [Tolcapone],-0.692
12,CCOc1ccc2c(c1)C(C)=CC(C)(C)N2 [Ethoxyquin],0.549
13,C=CCOc1ccc(CC(=O)O)cc1Cl [Alclofenac],0.0679
14,CC1(C)S[C@@H]2[C@H](NC(=O)C(c3ccccc3)S(=O)(=O)O)C(=O)N2[C@H]1C(=O)O (stereo not given in full) [Sulbenicillin sodium salt],0.523
15,CNCCC=C1c2ccccc2C=Cc2ccccc21 [Norcyclobenzaprine],-0.386
16,Nc1nc(=S)c2ncn([C@@H]3O[C@H](CO)[C@@H](O)[C@H]3O)c2[nH]1 [Thioguanosine],1.17
17,CNCC[C@@H](Oc1cccc2ccccc12)c1cccs1 [(R)-Duloxetine hydrochloride],-1.75
18,CN(C)c1cc(NC(=O)CNC(C)(C)C)c(O)c2c1C[C@H]1C[C@H]3[C@H](N(C)C)C(O)=C(C(N)=O)C(=O)[C@@]3(O)C(O)=C1C2=O [Tigecycline],0.904
19,Nc1ccn([C@H]2CC[C@@H](CO)O2)c(=O)n1 [Zalcitabine],0.161
20,CN[C@@H]1[C@@H](O)[C@@H](O[C@@H]2[C@@H](O)[C@H](O[C@H]3OC(CN)=CC[C@H]3N)[C@@H](N)C[C@H]2N)OC[C@]1(C)O [Sisomicin sulfate],0.652
